Assay [1] in a line: ATG_XTT_Cytotoxicity: Cytotoxicity Assessment in the Attagene TRANS-FACTORIAL HepG2 Assay (AID 2283584). The method in brief:
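Viability endpoint from XTT after 24 h chemical exposure of reporter-transfected human HepG2 liver cells; signal loss fitted relative to DMSO negative control.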

Assay [2] can be described thus: LTEA_HepaRG_LDH_cytotoxicity: Cytotoxicity Assessment in the Life Technologies and Expression Analysis (LTEA) Assay (AID 2283563).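 For AC50: LDH activity released into spent culture medium as a marker of cell death.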 The method in brief:
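LDH release into culture medium read after 48 h chemical treatment of HepaRG cells. Duplicate wells, eight-point half-log series topping at 100 uM, 0.5% DMSO vehicle and baseline.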

For assay [3], the target named is Cellular tumor antigen p53 (Homo sapiens) (UniProt P04637). Nature of the assay: TOX21_p53_BLA_p2_ratio: Tox21 HCT-116 p53 Agonism Beta-lactamase Assay, Ratio, Phase 2 (AID 2283592). Put shortly:
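Read-out is the blue/green (460/530 nm, 405 nm excitation) ratio after 2 h CCF4-AM loading, fitted as gain versus DMSO. Compounds, pinned at 217-fold dilution from DMSO stocks, stayed 16 h on HCT-116 beta-lactamase reporter cells seeded 5 h earlier.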

For assay [4] the target is unchanged. Kind of assay: TOX21_p53_BLA_p3_ratio: Tox21 HCT-116 p53 Agonism Beta-lactamase Assay, Ratio, Phase 3 (AID 2283596). Put shortly:
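Cells were seeded at 4000/well, rested 5 h at 37C, then dosed with DMSO compound solutions (217-fold dilution) for 16 h. CCF4-AM substrate was loaded for 2 h at room temperature, and the 460/530 nm emission ratio was fitted for gain of signal versus DMSO.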

Assay [5] in a line: TOX21_p53_BLA_p4_viability: Viability Assessment in the Tox21 HCT-116 p53 Agonism Beta-lactamase Assay, Phase 4 (AID 2283597).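 Note: hits lower the luminescence signal meaning cytotoxicity.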 The method in brief:
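Cytotoxicity as reduced cellular ATP (CellTiter-Glo luminescence, 30 min room temperature), measured in the same wells following the CCF4 FRET p53 reading. Human HCT-116 cells received compounds in DMSO (217-fold dilution) for 16 h.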

Assay [6] deals with Cellular tumor antigen p53 (Homo sapiens) (UniProt P04637). Kind of assay: TOX21_p53_BLA_p5_ratio: Tox21 HCT-116 p53 Agonism Beta-lactamase Assay, Ratio, Phase 5 (AID 2283599). Put shortly:
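HCT-116 cells carrying a p53-inducible beta-lactamase reporter were seeded at 4000 cells/well and dosed after 5 h with compound in DMSO (217-fold dilution). After 16 h at 37C, CCF4-AM substrate was added for 2 h, and the 460/530 nm emission ratio was scored as gain-of-signal versus DMSO.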

Assay [7] can be described thus: TOX21_p53_BLA_p5_viability: Viability Assessment in the Tox21 HCT-116 p53 Agonism Beta-lactamase Assay, Phase 5 (AID 2283600). The method in brief: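 Viability came from CellTiter-Glo ATP luminescence, read after 30 min at room temperature. Before this, HCT-116 p53-bla cells (4000/well) had 16 hours of compound exposure at 37C, with DMSO stocks diluted 217-fold on transfer.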

Assay [8] deals with Cellular tumor antigen p53 (Homo sapiens) (UniProt P04637). Kind of assay: TOX21_p53_BLA_p4_ratio: Tox21 HCT-116 p53 Agonism Beta-lactamase Assay, Ratio, Phase 4 (AID 2283601). The method in brief:
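HCT116 cells carrying an inducible beta-lactamase reporter were plated at 4000 cells/well, rested 5 h, then exposed to compounds in DMSO (217-fold dilution) for 16 h at 37C. CCF4-AM substrate was loaded 2 h at room temperature; 460/530 nm emission ratio scored gain-of-signal versus DMSO.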

Assay [9] can be described thus: Tanguay_ZF_120hpf_MORT_legacy: (Legacy) Oregon State University Tanguay Lab 120 Hour Post-fertilization zebrafish Assay for Mortality (AID 2283633).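 For AC50: fitted as increase in binary mortality versus DMSO negative control.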 Put shortly:
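Static waterborne exposure from 6 to 120 hpf at 28C of single dechorionated wild-type (5D) embryos per well, 0.64% DMSO final. Death recorded present/absent by brightfield at 24 and 120 hpf.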

The nature of assay [10]: Tanguay_ZF_120hpf_YSE_legacy: (Legacy) Oregon State University Tanguay Lab 120 Hour Post-fertilization zebrafish Assay for Yolk Sac Edema (AID 2283634). Put shortly:
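Presence or absence of yolk sac edema was recorded at 120 hpf in surviving larvae. These were wild-type Tropical 5D embryos, chorion removed at 4 hpf, held in static exposure at 28C from 6 hpf with 0.64% DMSO vehicle.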

Assay [11] is described as follows: Tanguay_ZF_120hpf_AXIS_legacy: (Legacy) Oregon State University Tanguay Lab 120 Hour Post-fertilization zebrafish Assay for Body Axis Malformation (AID 2283635). The method in brief: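 Binary scoring of axis defects at 120 hpf under brightfield, fitted positive versus DMSO. Tropical 5D embryos, chorion removed by pronase at 4 hpf, were singly exposed in sealed, dark plates at 28C from 6 hpf; DMSO 0.64% final.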

A short description of assay [12]: Tanguay_ZF_120hpf_SNOU_legacy: (Legacy) Oregon State University Tanguay Lab 120 Hour Post-fertilization zebrafish Assay for Snout Malformation (AID 2283637). Put shortly: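 Dechorionated zebrafish, individually housed from 6 hpf in covered, sealed wells at 28C with 0.64% DMSO vehicle, were examined at 120 hpf for snout malformation. Responses were binary and analysed positive-direction relative to DMSO.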

A short description of assay [13]: Tanguay_ZF_120hpf_OTIC_legacy: (Legacy) Oregon State University Tanguay Lab 120 Hour Post-fertilization zebrafish Assay for Otic Vesicle Malformation (AID 2283639). The method in brief: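 Brightfield scoring at 120 hpf, binary present/absent; DMSO negative control, 5uM trimethyltin chloride positive control. Static exposure at 28C, final DMSO 0.64% (vol/vol). Dead embryos not scored for malformation.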

Assay [14] can be described thus: Tanguay_ZF_120hpf_PE_legacy: (Legacy) Oregon State University Tanguay Lab 120 Hour Post-fertilization zebrafish Assay for Pericardial Edema (AID 2283640). Put shortly:
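Scoring was binary, by brightfield microscopy at 120 hpf, and skipped where mortality occurred. Wild-type embryos were kept under sealed, foil-covered static exposure at 28C in 0.64% (vol/vol) DMSO.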

Assay [15] can be described thus: Tanguay_ZF_120hpf_SOMI_legacy: (Legacy) Oregon State University Tanguay Lab 120 Hour Post-fertilization zebrafish Assay for Somite Malformation (AID 2283647). Put shortly:
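Binary somite-defect scoring at 120 hpf, omitted for embryos that died, in wild-type (Tropical 5D) zebrafish with chorion removed by pronase at 4 hpf; static exposure began 6 hpf, single embryos per well, 28C, 0.64% DMSO; fitted positive versus DMSO.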

Assay [16] is described as follows: TOX21_p53_BLA_p3_viability: Viability Assessment in the Tox21 HCT-116 p53 Agonism Beta-lactamase Assay, Phase 3 (AID 2283593).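 Note: cells exposed to compound for 16 h before reading.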 Put shortly:
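HCT-116 cells (4000/well) rested 5 h at 37C, then got DMSO compounds by pin tool (217-fold dilution) for 16 h at 37C, 5% CO2. After the bla read, CellTiter-Glo was added and luminescence read at 30 min, room temperature.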

Assay [17] can be described thus: Tanguay_ZF_120hpf_EYE_legacy: (Legacy) Oregon State University Tanguay Lab 120 Hour Post-fertilization zebrafish Assay for Eye Malformation (AID 2283636).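 Note: binary presence or absence of eye malformation scored by brightfield in 120 hpf larvae.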 Put shortly:
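Static waterborne exposure of dechorionated zebrafish embryos (strain Tropical 5D), 6 to 120 hpf, sealed plates at 28C, 0.64% DMSO vehicle. Eye malformation is scored as a binary endpoint, with gain of signal analysed relative to DMSO.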

Assay [18] is described as follows: Tanguay_ZF_120hpf_JAW_legacy: (Legacy) Oregon State University Tanguay Lab 120 Hour Post-fertilization zebrafish Assay for Jaw Malformation (AID 2283638). Put shortly:
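Binary jaw-malformation call at 120 hpf by brightfield microscopy. Embryos (Tropical 5D strain, chorion removed at 4 hpf) were dosed statically at 6 hpf, one per well, at 28C with 0.64% DMSO. Embryos that died were not scored.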

Assay [19] is described as follows: Tanguay_ZF_120hpf_BRAI_legacy: (Legacy) Oregon State University Tanguay Lab 120 Hour Post-fertilization zebrafish Assay for Brain Malformation (AID 2283641). Put shortly:
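Binary brightfield scoring of brain malformation at 120 hpf in Tropical 5D larvae held under static exposure at 28C (0.64% v/v DMSO), non-mortality endpoints skipped if dead. Positive control: 5uM trimethyltin chloride; fit versus DMSO.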

Assay [20] can be described thus: TOX21_p53_BLA_p2_viability: Viability Assessment in the Tox21 HCT-116 p53 Agonism Beta-lactamase Assay, Phase 2 (AID 2283591).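 Note: compound exposure lasted 16 h at 37 °C; actives lower the ATP signal meaning cytotoxicity.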 The method in brief: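 HCT-116 p53-bla cells (4000/well) rested 5 h at 37C, then received compounds in DMSO (217-fold dilution) for 16 h at 37C, 5% CO2. After the CCF4 read, CellTiter-Glo was added; ATP luminescence was read after 30 min at room temperature.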

“And” between values parts separate entries of the source, which are not always exact repeats. Equal values may be shown once. Records with an inconclusive call do not appear. More than one record can exist for a structure, and the calls need not agree. The source made the active and inactive calls. Rule for the calls: active = hit-call score of the fitted dose curve at least 0.9, where 1 is the maximum; inconclusive = response in the unintended direction; inactive = score below 0.9.

Cellular tumor antigen p53 (Homo sapiens), sequence (P04637 whole entry, looked up): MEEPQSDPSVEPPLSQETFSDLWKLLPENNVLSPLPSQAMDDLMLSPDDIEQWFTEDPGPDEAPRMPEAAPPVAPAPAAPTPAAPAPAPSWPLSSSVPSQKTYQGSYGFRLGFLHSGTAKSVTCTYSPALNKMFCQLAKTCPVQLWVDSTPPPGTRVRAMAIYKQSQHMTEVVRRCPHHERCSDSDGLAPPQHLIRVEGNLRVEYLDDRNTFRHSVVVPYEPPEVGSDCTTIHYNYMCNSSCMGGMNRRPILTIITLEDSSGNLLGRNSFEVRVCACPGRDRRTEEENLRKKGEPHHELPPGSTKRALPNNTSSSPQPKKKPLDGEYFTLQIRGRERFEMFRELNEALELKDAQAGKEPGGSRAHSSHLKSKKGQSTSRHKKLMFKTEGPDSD

Consider `NS(=O)(=O)c1cc(C(=O)O)c(NCc2ccco2)cc1Cl`, for which the outcome in assay [1] was inactive.
The same measure, in the same setting: next, `C=C(C)C(=O)OCCOCCOC(=O)C(=C)C`: “inactive”.
Turning to `CC/C(=C(\c1ccccc1)c1ccc(OCCN(C)C)cc1)c1ccccc1`, the concentration at half-maximal activity (AC50) (usually the concentration at which the activity in the assay is half-maximal) in assay [2] is 63.5 µM (active) and 73.5 µM (active); in assay [3], 47.8 µM (active) and 84.4 µM (active) and 43.5 µM (active); in [4], 86.9 µM (active) [middle of 4 runs]; in assay [5], 22.9 µM (active) and 46.5 µM (active) and 32.3 µM (active); in assay [6], 75.4 µM (active) [middle of 4 runs]; in assay [7], 64.3 µM (active) [middle of 4 runs]. Moreover, the AC50 was 40 µM (active) and 84.5 µM (active) and 42 µM (active) in [8]; 31.4 µM (active) in [9]. In addition, the molecule was classed as inactive in assay [1], in assay [3], in assay [4], in assay [5], in assay [8] and in [9]. The molecule was called inactive in assay [10], in [11], in assay [12], in assay [13], in [14] and in [15].
On to `CCC(CC)CO`, for which the molecule was called inactive in assay [1].
Same read-out and setting: next, `Cc1cc(O)c(C)c(C)c1O`: “inactive”.
Still for that read-out and setting: for `C=CC(=O)OCC(CO)(COC(=O)C=C)COC(=O)C=C` the value was “inactive”; for `CC(=O)OCC=C(C)CCC=C(C)CCC=C(C)C`, “inactive”.
Still for that read-out and setting: next, `O=C1CCC(=O)N1`: “inactive”.
On to `C[C@]12CC[C@@H]3c4ccc(O)cc4CC[C@H]3[C@@H]1CC[C@@H]2O`, for which the result in assay [2], in [1], in [3], in [16], in assay [4] and in assay [5] was inactive. In addition, the result in assay [6], in assay [7], in assay [9], in [10], in assay [17] and in [12] was inactive. The result in [18], in assay [14], in [19] and in assay [15] was inactive. The AC50 is 29 µM (active) and 16.7 µM (active) in [3]; 32 µM (active) and 34.9 µM (active) in [4]; 31.7 µM (active) and 34.6 µM (active) in assay [6]; 31.4 µM (active) and 17.7 µM (active) and 15.6 µM (active) in [8].
Consider `CC(CO)(CO)[N+](=O)[O-]`, for which the result in assay [1] was inactive.
As for `NC(=O)c1c(Cl)cccc1Cl`, the molecule was called inactive in assay [1].
Consider `C=C(C)C(N)=O`, for which the call in [2], in [1], in [3], in [4], in assay [5] and in assay [6] was inactive. Besides, the result in [7], in assay [8], in assay [9], in [10], in assay [11] and in assay [17] was inactive. Moreover, the molecule was classed as inactive in assay [18], in [13], in assay [14], in [19] and in assay [15].
As to `O=C(O)c1ccc(C(=O)O)c(C(=O)O)c1`, the molecule was classed as inactive in assay [1].
Take `O=C1OCc2ccccc21`: in assay [1], the molecule was classed as inactive.
Still for that read-out and setting: next, `CCC=C(C)C=O`: “inactive”.
As for `CCCCOCCOCCO`, the call in [2], in [1], in [20], in assay [3], in assay [16] and in [4] was inactive. In addition, the molecule was classed as inactive in assay [5], in assay [6], in [7], in assay [8], in [9] and in [10]. The molecule was classed as inactive in assay [11], in assay [17], in assay [12], in assay [18], in assay [13] and in assay [14]. The molecule was classed as inactive in [19] and in assay [15].

Values taken from PubChem BioAssay (EPA / NIEHS).
